Among the data in the supplement of paper PMC6555819 are PBM binding z-score values, retold here.

This assay has as its system PPARg:RXRa IVT, anti-PPARg (NR concentration 270 nM, RXRa partner concentration 90 nM). In words: PBM binding z-score (relative to random genomic background probes); higher = stronger binding; sequences stand for … in GC…GCGATTGACAGCGTAGAATGAAGG
An outline of the steps: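 Regression normalization was applied to scanned fluorescence from custom Agilent 4×180K protein-binding microarrays. Before scanning, arrays were incubated 1 h with ligand-free nuclear receptor dimers, and binding was detected with antibodies against each partner (one per run). Binding z-scores use the random background probes as reference.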
Consider CGAACGAGGTCATTGACAGGACAGTGAATAGTAA, for which the PBM binding z-score came to 5.72.
As for TCTAGTTGGTCACGGAGGGCACACACGACGGGTA, the PBM binding z-score amounted to 2.85.
For AGAATGAGGTCATTAAGATCAGGGAATTGCGGTC, the PBM binding z-score was 6.13.
CGCACTAGGTCATCCAGGACAGTGAATACATTGA returned a PBM binding z-score of 8.07.
Turning to TAGCCTAGGTCATGCGGCCCAGTATAGTGTCGGC, the PBM binding z-score turned out to be 2.78.
On to GATACAGGGTCAGCTACAGGCCAGAGTATGGAAA, for which the PBM binding z-score came to 2.25.
To ATCGAAAGGTCGACGCGGTGAGTATACACCGTTT belongs 1.36; to CCTGCTAGGTCATGGTCAGCGAATCTACAGTATG, 3.76; to GCTGCTAGGTCAACTGATGGTCACCTAAAGCTCG, 4.59.
In turn, CCGACTGGGGCAAGGTCACCATAACGCACAGCCA yielded a PBM binding z-score of 4.62.
As for TCTCGGAGGACACCAAAGGTCAGAGCTCGACATC, the PBM binding z-score is 1.71.
To AGTCAAAGTGCATCTAGGTAACGTAAGATATGCT belongs 2.46.
In turn, CCTACTGGGCCAAAAAGTTCATTGATGCCGATAA came in with a PBM binding z-score of 2.64.
As for ATTTGTAGGTTACATCCGGGTCATTCAGGCTATG, the PBM binding z-score stood at 6.29.
Consider CGAACTAGGTCACCCAGGACAGTGAATACATTGA, for which the PBM binding z-score was found to be 8.55.
CGTCCGAGGTCATAGGAGGTCAGTGAAGACAGAT: the PBM binding z-score was 4.71.
As to CCTAGTTGTTCAGGAGGTCACACACCGGATATGA, the PBM binding z-score amounted to 2.97.
In turn, CGAACTACGTCATCCAGGACAGTGAATACATTGA gave a PBM binding z-score of 0.155.
In turn, AATAAAGGGTCATCGTAGGCCAGAGTACGCACAG came in with a PBM binding z-score of 4.41.
In turn, CGTCAAAGTCCAAGGTAACGTAACAGAAAGCAGC yielded a PBM binding z-score of 0.33.
In turn, TAGCCTAGGTCATACAGGGGCCAGTATAGAAAGC registered a PBM binding z-score of 2.89.
For CGAACAAGGTCATTGACAGGACAGTGAATAGTAA, the PBM binding z-score is 4.81.
To ATATGTAGGTTAGCTGGGGTCATTCACACTAGGC belongs 6.11; to CGTCCAAGGACAATGCTAGGTCAGTGAAAGCATT, 0.25; to CGAACGAGGTCATGAGTTGATAGCAAATGCCGAT, 6.46.
AGAATGAGGTCAAGATCAGGGAAACAGAATACAT showed a PBM binding z-score of 6.55.
Sequence CGTCCAAGGTTAAGGTCAGTGAAAGAGACTCGAA showed a PBM binding z-score of 2.04.
In turn, CATACAGGGTCGGCTAGGCCAGAGTAGGGACGGC returned a PBM binding z-score of 0.00635.
CCTACTGGGCCAAAGAGGTCATTGATGCCGATAA: the PBM binding z-score worked out at 4.34.
ATATGTAGGTTAGGGTCAGTCAGAAAGTAGGGAA: the PBM binding z-score was found to be 6.71.
Regarding AGTCAAAGTTTATCTAGGTAACGTAAGATATGCT, the PBM binding z-score was 4.84.
Sequence TAGCCTAGGTCATGCGGGACAGTATAGTGTCGGC displayed a PBM binding z-score of 3.2.
In the case of ACTTAAGGGTCAACGAGGTTATAGCACGCGTATA, the PBM binding z-score came out at 4.06.
In the case of TAGCCTAGTTCATTCAGGGGCCAGTATAGAAAGC, the PBM binding z-score was determined as 1.45.
CGAACAAGGTCATCCAGGACAGTGAATACATTGA showed a PBM binding z-score of 5.07.
In turn, CGTCCGAGGTCAAGGTCAGTGAAAGAGACTCGAA registered a PBM binding z-score of 5.07.
With TAGCCGAGGTCATTCAGGGGCCAGTATAGAAAGC, the PBM binding z-score was 3.9.
To CCTACTCGGCCAAAAAGGTCATTGATGCCGATAA belongs 2.03; to CCTTACGGGTCCCTCCAGGTTATAGCATCGGAGT, -0.601.
AACGAAAGGTCGAAGGTGAGTATACCCACCCGAA returned a PBM binding z-score of 2.16.
